Data on 40 compounds can be found in PubChem BioAssay (Tox21).

Records with an inconclusive call do not appear. The source made the active and inactive calls. Calls follow the shape of the dose curve; as a rule, active = well fitted inhibition curve with a large enough effect in the signal ratio in the repeat runs (not every such curve was filed as active); inconclusive = weak or mixed curves, or effect the other way; inactive = no such curve, though single readings can be large or run the other way; the % refers to the signal ratio.

Chain of Estrogen receptor beta (Homo sapiens) (Q92731 whole entry, looked up): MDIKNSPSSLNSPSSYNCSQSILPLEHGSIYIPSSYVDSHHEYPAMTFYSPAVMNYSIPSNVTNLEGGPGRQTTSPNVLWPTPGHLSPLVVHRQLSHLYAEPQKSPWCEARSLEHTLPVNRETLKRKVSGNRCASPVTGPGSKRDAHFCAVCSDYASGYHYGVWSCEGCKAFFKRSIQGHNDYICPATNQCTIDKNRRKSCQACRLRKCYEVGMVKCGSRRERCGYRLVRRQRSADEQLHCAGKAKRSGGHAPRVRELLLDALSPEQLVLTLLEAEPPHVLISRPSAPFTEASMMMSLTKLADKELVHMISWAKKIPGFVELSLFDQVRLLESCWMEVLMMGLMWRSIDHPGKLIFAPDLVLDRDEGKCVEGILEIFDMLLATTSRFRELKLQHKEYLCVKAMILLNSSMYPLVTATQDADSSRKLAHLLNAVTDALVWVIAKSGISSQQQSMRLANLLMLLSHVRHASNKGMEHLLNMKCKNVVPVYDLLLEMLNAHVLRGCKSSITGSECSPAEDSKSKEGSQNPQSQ

The assay addresses Estrogen receptor beta (Homo sapiens) (UniProt Q92731). In words: qHTS assay to identify small molecule antagonists of the estrogen receptor beta (ER-beta) signaling pathway (AID 1259378). To be noted: ER-beta-UAS-bla HEK293T, beta-lactamase FRET ratio, 16 h; series mostly up to 92.4 µM. From the text: National Center for Advancing Translational Sciences [NCATS]
NIH Chemical Genomics Center [NCGC]
U.S. Environmental Protection Agency [EPA]
National Institutes of Environmental Health Sciences [NIEHS]
National Toxicology Program [NTP]
U.S. Food and Drug Administration [FDA]
Estrogen receptor (ER), a nuclear hormone receptor, plays an important role in development, metabolic homeostasis and reproduction. Two subtypes of ER, ER-alpha and ER-beta, have similar expression patterns with some uniqueness in both types. Endocrine disrupting chemicals (EDCs) and their interactions with steroid hormone receptors like ER causes disruption of normal endocrine function. To identify the compounds that inhibit ER signaling, an ER-beta-UAS-bla GripTite cell line (Life Technologies, Madison, WI, USA) containing a beta-lactamase reporter gene under the control of an UAS response element was used to screen Tox21 10K compound library.
Tox21 Assay Protocol Summary:
ER-beta-UAS-bla HEK293T cells were dispensed at 2,000 cells/4 uL of assay medium containing 2% charcoal stripped FBS per well into black wall/clear-bottom 1536-well plates using a Multidrop Combi (ThermoFisher Scientific, Waltham, MA) dispenser. After the assay plates were incubated at a 37C and 5% CO2 for 6 hr, 23 nL of compounds dissolved in DMSO, positive controls or DMSO only was transferred to the assay plate by a Pintool station (Kalypsys, San Diego, CA), followed by addition of 1 uL (1nM as final concentration) of 17-beta-estradiol (E2) in assay medium using a BioRAPTR FRD (Flying Reagent Dispenser, Aurora Discovery, San Diego, CA). The plates were incubated at 37C and 5% CO2 for 16 hr. Then 1 uL of LiveBLAzerTM B/G FRET substrate was added using a Flying Reagent Dispenser, the plates were incubated at room temperature for 2 hours, and fluorescence intensity was measured by an Envision plate reader (PerkinElmer, Shelton, CT).
On to `CC12CC1(C)C(=O)N(c1cc(Cl)cc(Cl)c1)C2=O` (stereo not given), for which the result was inactive.

On to `CN1C(=O)CCS(=O)(=O)C1c1ccc(Cl)cc1` (stereo not given), for which the outcome was inactive.

Take `NNc1ccccc1`: the result was inactive.

Turning to `O=C(O)c1cc(Oc2ccc(C(F)(F)F)cc2Cl)ccc1[N+](=O)[O-]`, the result was inactive.

On to `CCCCC(CC)C(=O)Cl` (stereo not given), for which the result was inactive.

For the compound `N#Cc1cccc(C#N)c1`, the result was inactive.

As to `CN(C)C(=O)C(c1ccccc1)c1ccccc1`, the outcome was inactive.

For the compound `CCNc1nc(Cl)nc(NC(C)C)n1`, the outcome was inactive.

With `CNC(=O)O/N=C/C(C)(C)S(C)(=O)=O`, the outcome was inactive.

Take `Nc1ccc(N)cc1`: the outcome was inactive.

As for `Cc1ccc(O)c(C)c1`, the result was inactive.

Take `CNc1cnn(-c2cccc(C(F)(F)F)c2)c(=O)c1Cl`: the result was inactive.

Turning to `OC[C@@H](O)[C@H]1O[C@@H]2O[C@H](C(Cl)(Cl)Cl)O[C@@H]2[C@H]1O`, the outcome was inactive.

As for `CCOc1ccc(N)cc1`, the outcome was inactive.

For the compound `O=C(O)COc1ccccc1`, the outcome was inactive.

In the case of `Nc1ccc([As](=O)(O)O)cc1`, the result was inactive.

As for `CC[N+](=O)[O-]`, the result was inactive.

Turning to `Cc1cc(Cl)ccc1OC(C)C(=O)O` (stereo not given), the outcome was inactive.

For `CNC(=O)O/N=C(\SC)C(=O)N(C)C`, the outcome was inactive.

In the case of `COP(=S)(OC)Oc1ccc(SC)c(C)c1`, the result was inactive.

As to `COc1nc(NC(C)C)nc(NC(C)C)n1`, the result was inactive.

Turning to `CCSC(=O)N1CCCCCC1`, the result was inactive.

As to `N#CN=C(N)N`, the outcome was inactive.

Regarding `CC(C)c1cccc(C(C)C)c1O`, the outcome was inactive.

As for `Clc1cnc(Oc2ccc(Oc3ncc(Cl)cc3Cl)cc2)c(Cl)c1`, the result was inactive.

On to `Nc1cccc(Cl)c1`, for which the result was inactive.

For `OCc1ccco1`, the result was inactive.

As for `O=C(O)C(Br)Br`, the result was inactive.

`CNC(=O)O/N=C/C(C)(C)S(C)=O` (stereo not given): the outcome was inactive.

With `CNCC(O)c1ccc(O)cc1` (stereo not given), the outcome was inactive.

For `O=C(O)C1C(C(=O)O)C2(Cl)C(Cl)=C(Cl)C1(Cl)C2(Cl)Cl` (stereo not given), the outcome was inactive.

In the case of `COP(=S)(OC)SCN1C(=O)c2ccccc2C1=O`, the outcome was inactive.

`CSc1nnc(C(C)(C)C)c(=O)n1N`: the result was inactive.

On to `ClCCOCCCl`, for which the result was inactive.

As for `CN(C)NC(=O)CCC(=O)O`, the outcome was inactive.

For the compound `O=[N+]([O-])c1ccc(Cl)cc1`, the outcome was inactive.

On to `C=CC#N`, for which the outcome was inactive.

Regarding `Nc1cc(Cl)cc(Cl)c1`, the result was inactive.

Take `Cc1cccc(C)c1NC(=O)CN1CCCC1=O`: the outcome was inactive.

Take `c1ccc2c(c1)CCCC2`: the outcome was inactive.
